# NTMT1 inh: Primary qHTS for Inhibitors of N-terminal methyltransferase 1 (NTMT1): MTaseGlo Assay. N-terminal Xaa-Pro-Lys N-methyltransferase 1 (Homo sapiens), Q9BV86. Potency, µM (doses to about 114 µM), hits mostly inhibitors. 2.5% of 59,000 active. NTMT1 MTase-Glo SAH luminescence, purified enzyme; further: nearly all actives have a fitted effect of over 65% in size
# DRV1 agonist: qHTS for Agonists of Human Resolvin D1 Receptor DRV1; Probable G-protein coupled receptor 32 (Homo sapiens), O75388; CHO-K1 GPR32 beta-arrestin PathHunter luminescence, 90 min; zero percent set by DMSO-only wells; activation, % at 76.9 µM; 2.5% of 48,000 active; AID 1346428, 2018;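 active means activation of at least 60% and not above a set upper limit, about 1 call in 100 departs from these limits; inconclusive means activation of 40% to 60%, or above that upper limit; inactive means activation under 40%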
# Target sequence (O75388 whole entry, looked up): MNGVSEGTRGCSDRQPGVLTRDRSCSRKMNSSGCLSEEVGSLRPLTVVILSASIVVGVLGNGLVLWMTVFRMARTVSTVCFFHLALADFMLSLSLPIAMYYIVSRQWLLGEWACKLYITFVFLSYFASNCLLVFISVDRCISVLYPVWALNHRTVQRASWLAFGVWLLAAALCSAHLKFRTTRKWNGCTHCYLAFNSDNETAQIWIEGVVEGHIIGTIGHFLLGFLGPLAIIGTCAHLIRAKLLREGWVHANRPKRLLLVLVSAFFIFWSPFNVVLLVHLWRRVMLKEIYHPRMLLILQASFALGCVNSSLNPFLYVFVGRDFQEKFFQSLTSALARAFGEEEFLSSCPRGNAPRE
#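 PathHunter beta-arrestin recruitment in CHO-K1 cells stably expressing ProLink-tagged GPR32. Cells were exposed to compound for 90 min at 37 C, then chemiluminescence was read after 1 h detection at ambient temperature; DMSO served as basal control.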
# SKOV3 invasion: Primary qHTS assay for Inhibitors of ovarian cancer metastasis using an organotypic tumor microenvironment (TME) model | 0.1% of 46,000 active | Potency, µM (series often up to 45.8 µM), usual class: inhibitors | SKOV3ip1-GFP adhesion/invasion on 3D omental model, fluorescence; further: nearly all actives have a fitted effect of over 65% in size
#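 Adhesion/invasion was scored as fixed GFP-labeled SKOV3ip1 cell counts (488/509 nm), normalized to DMSO and tomatine controls. Cancer cells in serum-free medium, with four compound doses (0.36-46 umol/L), sat 2 hr at RT then 16 hr at 37 C on a 48 hr fibroblast/mesothelial/ECM culture.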
# FH mod: Identification of activators of human fumarate hydratase by quantitative high-throughput screening | FH coupled MDH/diaphorase resazurin fluorescence, 15 min | Potency, µM (top dose mostly 79.9 µM), most hits filed as inhibitors | 0.22% of 54,000 active | AID 1347055, 2019; further: the screen sought activators but most active calls are inhibition curves; nearly all actives have a fitted effect of over 45% in size
# A number is an active result; – = inactive; ? = inconclusive; · = no result given; ! = a repeat was not active; [ ] = another dose, or the depositor's remark. In the library only some 3.9% were active in any assay of this set; here they are far more common. Unless noted, the call rests on the fitted dose curve; in most records, active means well fitted curve in the direction sought with a large enough effect; inconclusive means small, poorly fitted or top-dose-only effect, or another doubt; inactive means no such curve, though single readings can be large; an effect the other way counts as inactive or inconclusive.
SMILES,NTMT1 inh,DRV1 agonist,SKOV3 invasion,FH mod
CCCN1CCc2cc(O)cc3c2[C@H]1Cc1ccc(O)c(O)c1-3,·,–,·,14µM
CC1(N2CCC(n3c([C@@H]4CCCNC4)nc4ccccc43)CC2)CCCCCCC1,–,·,–,–
O=C(CCc1nc(C2=CCN(Cc3cccc(Cl)c3)CC2)no1)Nc1ccccc1F,–,70,–,–
CC(CC(C(N)=O)(c1ccccc1)c1ccccc1)N(C)C (stereo not drawn),?,–,·,–
CCOc1ccc(CN(CCc2ccc3c(c2)OCO3)Cc2cccc(OC)c2)cc1,–,–,–,–
O=C(N[C@@H](COc1ccc2[nH]c(=O)[nH]c2c1)c1ccccc1)c1cccn(Cc2ccc(F)c(F)c2)c1=O,–,·,–,–
C[C@H]1C/C=C/[C@H]2[C@@H]3O[C@]3(C)[C@@H](C)[C@H]3[C@H](Cc4ccccc4)NC(=O)[C@]32OC(=O)O/C=C/[C@@](C)(O)C1=O,–,·,·,–
CCC(OC(C)=O)C(CC(C)NC)(c1ccccc1)c1ccccc1 (stereo not drawn),–,85,·,–
CC(=O)OC1(c2ccccc2)CCN(CCc2ccccc2)CC1,–,85,·,–
COc1ccc(N(C(=O)Oc2c(C)cccc2C)c2ccnc(Nc3ccc(N4CCN(C)CC4)cc3)n2)c(OC)c1,–,·,?,–
O=C1C(I)=CC(=C(c2cc(I)c(O)c(I)c2)c2ccccc2C(=O)O)C=C1I,14µM,–,·,?
CCN1C[C@]2(COC)CC[C@H](O)[C@@]34C5C[C@@H]6[C@@H](OC)C[C@@](OC(C)=O)(C5[C@@H]6OC(C)=O)[C@H]([C@H](OC)C23)[C@@H]14 (stereo partly drawn),–,·,·,–
CCOC(=O)C1(CCc2ccccc2)CCN(Cc2ccc(NC(C)=O)cc2)CC1,–,·,·,–
CCCCCCCCCCCCCCCC[N+](C)(C)C,25µM,–,·,–
CCOc1ccc(CN(CCc2ccc3c(c2)OCO3)Cc2cccc(Br)c2)cc1,8.9µM,–,–,–
COc1cc(O)c2c(c1)CCC[C@@H](O)[C@H](O)C(=O)/C=C\C[C@H](C)OC2=O,10µM,·,·,–
C[C@]12CC[C@H](O[C@@H]3O[C@H](CO)[C@@H](O)[C@H](O)[C@H]3O[C@@H]3O[C@H](CO)[C@@H](O)[C@H](O)[C@H]3O)CC1=CC[C@@H]1[C@@H]2CC[C@]2(C)[C@@H](C3=CC(=O)OC3)CC[C@]12O,–[12.6 µM],·,·,–
N#Cc1ccc(NC(=O)Nc2nnc(-c3ccncc3)s2)cc1C(F)(F)F,–,·,·,·
O=C(CBr)Nc1ccc(Cl)cc1C(=O)c1ccccc1F,14µM,–,·,–
O=C(Nc1ccc(Br)cc1C(=O)c1ccccc1)c1ccccc1,–,–,–,–
CC(C)(NC(=O)[C@@H](N)Cc1ccc(O)cc1)C(=O)N[C@@H](Cc1cc2ccccc2[nH]1)C(=O)N[C@@H](Cc1ccccc1)C(=O)O,–[12.6 µM],·,·,–[13.5 µM]
CN1CCc2cc(O)cc3c2[C@H]1Cc1ccc(O)c(O)c1-3,·,–,·,14µM
O=C(Nc1ccc(Br)cc1)c1cc(Br)cc(Br)c1O,–,82,·,–
COc1ccc(NC(=O)CCc2nc(C3=CCN(Cc4cccc(C)c4)CC3)no2)c(OC)c1,–,–,–,?
Cc1c(N[C@@H](c2nnc(-c3ccc(C#N)cc3)o2)[C@H](C)O)ccc(C#N)c1Cl,–,·,·,–
SMILES,NTMT1 inh,DRV1 agonist,SKOV3 invasion,FH mod
CCCCCCCCCCCC[N+](C)(C)CCOc1ccccc1,?,–,·,–
CCC(=O)C(CCN(C)C)(c1ccccc1)c1ccccc1,–,–,·,–
O=C1Nc2ccc3ncsc3c2/C1=C/c1cnc[nH]1,?,·,·,–
Nc1ccccc1C(=O)O,–,–,·,–
O=C(O)c1nn(Cc2ccc(Cl)cc2Cl)c2ccccc12,?,64!,–,–
COc1ccc2c(c1)/C(=C/c1cnc[nH]1)C(=O)N2,40µM,–,·,–
CCC(C)(O)C1(C(=O)O)COC(=O)C1 (stereo not drawn),–,·,·,–
CCOc1ccc(CCNC(=O)c2cc3cnccc3n2Cc2cccc(C)n2)cc1OCC,–,·,·,·
COP(=S)(OC)SCN1C(=O)c2ccccc2C1=O,28µM,–,·,–
N#Cc1cn([C@@H]2O[C@H](CO)[C@H](O)[C@@H]2O)c2ncnc(N)c12,8.9µM,·,·,–
Cc1oc2cc3oc(=O)c(CCC(=O)N4CCCCC4)c(C)c3cc2c1C,·,87,–,·

# High-throughput results (PubChem BioAssay)
